Values joined by “and” are separate entries in the source; they are usually repeats but may differ in a detail not shown here. Equal entries are not always repeated. About 83,000 compounds went through this panel and 20% of them were active in at least one assay; those are over-represented in the sample as a whole.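 Plates (96-well) were seeded with cells, treated with compound at one concentration, and incubated for 48 hours before percent growth was determined.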 Unmarked numbers belong to inactive results. Active and inactive are the calls of the source. How the source made its calls: active means growth percent below 10; inactive means the rest.

For the assay, the system named is MDA-MB-468 breast. As to the kind of experiment: NCI-60 one-dose screen, 48 h (100 = growth as untreated, 0 = no growth, -100 = all killed). Particulars: 10 µM unless noted.
`CCC(CC)C(=O)OC(C)COc1ccc(C(C)(C)C)cc1` (stereo not given): the growth is 94.6%.

Turning to `Cc1cc(C)c2c(n1)sc1c(Nc3ccc(Cl)cc3Cl)ncnc12`, the growth was 16.9%. The result for `O=C1/C(=C/c2ccc(Cl)cc2)COc2ccc(O)c(O)c21` reads -15.3% (active).

In the case of `COc1ccc(C2NC3=C(CCCC3)C(C#N)(C#N)C2(C#N)C#N)cc1` (stereo not given), the growth is 58%.

Take `Oc1ccc(Nc2ncnc3c2sc2ncccc23)cc1`: the growth is 21.3%. In the case of `COc1ccc(-c2nn(-c3cccc(NC(=O)c4ccc(N5CCOCC5)c(C(F)(F)F)c4)c3)cc2-c2ccncc2)cc1Cl`, the growth was 80.6%. The result for `Cc1cn(-c2cc(NC(=O)c3cccc(C#Cc4cccc5[nH]nc(N)c45)c3)cc(C(F)(F)F)c2)cn1` reads 67.7%; that for `N#Cc1ccc(C2C3=C(CCCC3=O)OC3=C2C(=O)c2ccccc2C3=O)cc1` (stereo not given), -16.1% (active); that for `Nc1cc(-c2ccccc2)ccc1O`, 93.5%. The figure for `O=c1cc(C(F)(F)F)c2cc(-c3cc4ccccc4c(=O)o3)c(O)cc2o1` is 61.4%. The result for `CON=C1C[C@]2(C[C@@H]3C[C@@H](C/C=C(\C)C[C@@H](C)/C=C/C=C4\CO[C@@H]5[C@H](O)C(C)=C[C@@H](C(=O)O3)[C@]45O)O2)O[C@H](/C(C)=C/C(C)C)[C@H]1C` reads 49%. As to `CCN(CC)CCN(CCN(CC)CC)c1ccccc1`, the growth was 92%. As to `Cc1nc2sc(C(=O)Nc3cccc(Br)c3C)c(N)c2cc1C(O)c1ccccc1` (stereo not given), the growth was 17.9%. The result for `CNc1nc2c(s1)C(c1cc(F)ccc1F)CC(=O)N2` (stereo not given) reads -2.32% (active).

Take `CC(C)NS(=O)(=O)c1cccc(-c2ccc3c(=O)n(CCCN)c4c(c3c2)C(=O)c2ccccc2-4)c1`: the growth was 111%.

As for `COC(=O)CC[C@@H]1O[C@@H](c2cccc(C(F)(F)F)c2)[C@@H](O)[C@H]1O`, the growth is 89%. In the case of `CC(=O)N(C)C1CCc2c(sc(NC(=O)c3ccc(C(C)(C)C)cc3)c2C(N)=O)C1` (stereo not given), the growth was 86.6%. The figure for `COc1ccc(/C(=N\NC(N)=S)c2ccc(Cl)cc2)cc1OC` is 15.9%; for `O=[N+]([O-])c1ccc(Cl)c(S(=O)(=O)O)c1` it is 112%; for `O=c1oc2ccc(-c3ccc(F)cc3F)cc2c(=O)n1-c1ccc(F)c(F)c1` it is -10.8% (active). The figure for `O=C(NC(CSSCC(NC(=O)c1ccccc1)C(=O)O)C(=O)O)c1ccccc1` (stereo not given) is 111%; for `CCCCCCCCCCCC[n+]1ccc(C(N)=O)cc1` it is -42.1% (active). The result for `Oc1nc(NCCc2ccccc2)sc1/C=C1\C=Nc2ncccc21` reads -2.06% (active) and -14.5% (active). With `CCCOc1ccc(-c2nc(-c3ccc(N)cc3)cs2)cc1`, the growth is 110%. The result for `O=C(Nc1cccc([N+](=O)[O-])c1)c1ccc(Cl)c(Cl)c1` reads 64.2%; that for `c1ccc(Nc2nnc(-c3cc(-c4cccnc4)n(-c4ccccc4)n3)s2)cc1`, 104%.

For the compound `O=S(=O)(Nc1cc(Sc2cccc3cccnc23)c(O)c2ccccc12)c1ccc(F)cc1`, the growth is -46.6% (active). Regarding `Nc1ncnc2c1ncn2C1(CO)OCC(O)C(O)C1O` (stereo not given), the growth is 108%. With `O=[N+]([O-])c1c(Cl)ncnc1Cl`, the growth was 101%. The figure for `COc1ccc(-c2cc(-c3ccc(Cl)cc3)nc(NCCCCNc3ccnc4cc(Cl)ccc34)n2)cc1` is 75.1%; for `NCCC(=O)c1ccc(Cl)cc1` it is 113%; for `COc1ccc(-c2cnc(-c3ccncc3-c3cccc(OC)c3)o2)cc1` it is 31.8%.

Take `C#C[C@@]1(O)[C@@H](CO)O[C@@H](n2cc(F)c3c(N)ncnc32)[C@@H]1O`: the growth was -46.2% (active). `CC(C)=NNc1ccc([N+](=O)[O-])cc1[N+](=O)[O-]`: the growth is 96%. The result for `COc1cc(/C=C\c2cc(/C=C\c3ccc(O)c(OC)c3)n(C(=O)Nc3ccc(C(F)(F)F)cc3)n2)ccc1O` reads 43.8%; that for `O=C(O)c1cccc(N/C=C/C(=O)c2cc3cc(Br)ccc3oc2=O)c1`, 96.1%; that for `COc1ccc2c(c1)C(C)Cc1c(ncnc1-n1cnc3ccccc31)N2C` (stereo not given), 27.3%. The result for `CCCCCCCCCCCC1=NCCCN1CCCC` reads 101%; that for `COc1cc(-c2c(-c3ccccc3)c[nH]c2C(=O)NCCCO)c(OC)c2c1OCO2`, 102%. In the case of `CS(=O)(=O)c1nccc(-c2c(-c3ccc(F)c(OCc4ccccc4)c3)nc3sccn23)n1`, the growth was -68.8% (active).

The values are drawn from PubChem BioAssay (NCI).
